In PubChem BioAssay (NCI):
The panel holds about 83,000 compounds, 20% with a hit somewhere; the sample as a whole holds those more often.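 In brief: 96-well plates, 48 h treatment, single concentration, percent growth endpoint.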 The source made the active and inactive calls. How the source made its calls: active means growth percent below 10; inactive means the rest.

Columns and labels:
Assay in all cases: NCI-60 one-dose screen, 48 h (100 = growth as untreated, 0 = no growth, -100 = all killed)
Settings in all cases: 10 µM unless noted
NCI-H23 lung = test system: NCI-H23 lung
NCI-H226 lung = test system: NCI-H226 lung
NCI-H322M lung = test system: NCI-H322M lung
HOP-62 NSCLC = test system: HOP-62 NSCLC
NCI-H460 lung = test system: NCI-H460 lung
HOP-92 NSCLC = test system: HOP-92 NSCLC
NCI-H522 lung = test system: NCI-H522 lung
A549/ATCC NSCLC = test system: A549/ATCC NSCLC
786-0 renal = test system: 786-0 renal
COLO 205 colon = test system: COLO 205 colon

Measured: growth

COc1cc(NC(=O)C#Cc2ccccc2)c(OC)cc1Cl
inactive: NCI-H23 lung 57.8% | NCI-H226 lung 64.7% | NCI-H322M lung 93.2% | HOP-62 NSCLC 77.6% | NCI-H460 lung 17.8% | HOP-92 NSCLC 78.5% | NCI-H522 lung 39.2% | A549/ATCC NSCLC 59.5% | 786-0 renal 35.1% | COLO 205 colon 64.6%

Cn1c2ccccc2c2ssc(=S)c21
inactive: NCI-H23 lung 92.4% | NCI-H226 lung 105% | NCI-H322M lung 89.9% | HOP-62 NSCLC 110% | NCI-H460 lung 106% | HOP-92 NSCLC 88.6% | NCI-H522 lung 85.7% | A549/ATCC NSCLC 99.7% | 786-0 renal 98.5% | COLO 205 colon 116%

O=C1OC(=O)C2C3CC(c4ccccc43)C12 (stereo not given)
inactive: NCI-H23 lung 101% | NCI-H226 lung 110% | NCI-H322M lung 107% | HOP-62 NSCLC 97.8% | NCI-H460 lung 113% | HOP-92 NSCLC 72.4% | NCI-H522 lung 105% | A549/ATCC NSCLC 91.7% | 786-0 renal 102% | COLO 205 colon 97.8%

Cc1ccc(-c2cc(-c3nnc(SCC(=O)c4ccccc4)o3)c3ccccc3n2)cc1
inactive: NCI-H23 lung 97.1% | NCI-H226 lung 94.5% | NCI-H322M lung 90.3% | HOP-62 NSCLC 108% | NCI-H460 lung 98.3% | HOP-92 NSCLC 96.6% | NCI-H522 lung 87.7% | A549/ATCC NSCLC 91.4% | 786-0 renal 92.8% | COLO 205 colon 111%

O=C(Nc1ccc(F)cc1)Nc1ccc(Br)c(C(F)(F)F)c1
active: NCI-H23 lung -7.43% | NCI-H226 lung -6.87% | NCI-H460 lung 4.62% | HOP-92 NSCLC -13.3% | NCI-H522 lung -16.9% | COLO 205 colon -27.3%
inactive: NCI-H322M lung 22% | HOP-62 NSCLC 23.2% | A549/ATCC NSCLC 10.2% | 786-0 renal 13.6%

Clc1ccc2c(c1)nnn1c3ncccc3c(Br)c21
inactive: NCI-H23 lung 81.1% | NCI-H226 lung 90.1% | NCI-H322M lung 88.5% | HOP-62 NSCLC 63.7% | NCI-H460 lung 78.6% | HOP-92 NSCLC 42.9% | NCI-H522 lung 67.8% | A549/ATCC NSCLC 89.6% | 786-0 renal 56.6% | COLO 205 colon 88.9%

COc1ccccc1N1CCN(CC(O)COc2c(Br)c(Br)c(Br)c3c2OC(C)(C)C3)CC1 (stereo not given)
inactive: NCI-H23 lung 48.8% | NCI-H226 lung 45% | NCI-H322M lung 59.9% | HOP-62 NSCLC 66.1% | NCI-H460 lung 15.1% | NCI-H522 lung 55.1% | A549/ATCC NSCLC 45.5% | COLO 205 colon 58.6%
active: HOP-92 NSCLC -28.9% | 786-0 renal 6.05%

O=S(=O)(CCN1CCOCC1)Nc1cc(-c2ccc3ncnc(Nc4ccc(F)c(Cl)c4)c3c2)cnc1Cl
active: NCI-H322M lung 0.347% | HOP-62 NSCLC -0.609% | HOP-92 NSCLC -20.8% | 786-0 renal 8.06% | COLO 205 colon -6.12%
inactive: NCI-H23 lung 28% | NCI-H226 lung 26.9% | NCI-H460 lung 14.8% | NCI-H522 lung 17.2% | A549/ATCC NSCLC 10.3%

COc1ccc(-c2nnc(NC(=O)CN3CCN(c4cc5c(cc4F)c(=O)c(C(=O)O)cn5C4CC4)CC3)s2)cc1OC
inactive: NCI-H23 lung 96.3% | NCI-H226 lung 87.8% | NCI-H322M lung 98.2% | HOP-62 NSCLC 95.6% | NCI-H460 lung 101% | HOP-92 NSCLC 106% | NCI-H522 lung 89.1% | A549/ATCC NSCLC 100% | 786-0 renal 88.1% | COLO 205 colon 104%

Cc1nc(N)nc(SCc2ccccc2)c1Br
inactive: NCI-H23 lung 93.7% | NCI-H226 lung 83.7% | NCI-H322M lung 70.3% | HOP-62 NSCLC 83.1% | NCI-H460 lung 104% | HOP-92 NSCLC 79.4% | NCI-H522 lung 66.7% | A549/ATCC NSCLC 73.4% | 786-0 renal 88.9% | COLO 205 colon 105%

Oc1ccc(O)c(-[n+]2ccccc2)c1
inactive: NCI-H23 lung 99.4% | NCI-H226 lung 93% | NCI-H322M lung 109% | HOP-62 NSCLC 94.2% | NCI-H460 lung 105% | HOP-92 NSCLC 92.6% | NCI-H522 lung 82.7% | A549/ATCC NSCLC 83.8% | 786-0 renal 95.3% | COLO 205 colon 112%

CO[C@H]1/C=C/C=C/C=C/C[C@H](OC(=O)[C@@H](C)NC(=O)C2CCCCC2)[C@H](C)[C@@H](O)/C(C)=C\CCC2=CC(=O)C=C(NC(=O)C1)C2=O
active: NCI-H23 lung -14.1% | NCI-H226 lung -15% | NCI-H322M lung -2.45% | HOP-62 NSCLC -35.6% | NCI-H460 lung 1.23% | HOP-92 NSCLC -10.7% | NCI-H522 lung -29.9% | A549/ATCC NSCLC -5.23% | 786-0 renal -5.57% | COLO 205 colon -26.6%

O=C(Nc1ccc(-n2ccc3c(NC(=O)c4ccccc4)nccc32)cc1)c1cccc(C(F)(F)F)c1
active: NCI-H460 lung 2.21%
inactive: NCI-H23 lung 50% | NCI-H226 lung 63.9% | NCI-H322M lung 48.8% | HOP-62 NSCLC 46.2% | HOP-92 NSCLC 47.4% | NCI-H522 lung 12.2% | A549/ATCC NSCLC 13% | 786-0 renal 18.3% | COLO 205 colon 35.8%

O=C(c1cc(-c2ccc(Cl)cc2)nc2ccccc12)N1N=C(c2ccccc2)CC1c1cc(-c2ccccc2)nn1-c1ccccc1 (stereo not given)
inactive: NCI-H23 lung 72.5% | NCI-H226 lung 84.1% | NCI-H322M lung 59.8% | HOP-62 NSCLC 74% | NCI-H460 lung 48.6% | HOP-92 NSCLC 85% | NCI-H522 lung 80.8% | A549/ATCC NSCLC 80% | 786-0 renal 90% | COLO 205 colon 84.9%

CC(C(=O)O)N1C(N)=NNC1c1ccccc1O (stereo not given)
inactive: NCI-H23 lung 86.3% | NCI-H226 lung 84.6% | NCI-H322M lung 82.3% | HOP-62 NSCLC 81.5% | NCI-H460 lung 84.7% | HOP-92 NSCLC 77.7% | NCI-H522 lung 74.8% | A549/ATCC NSCLC 83.3% | 786-0 renal 104% | COLO 205 colon 103%

COc1cc(Br)c(-c2nc(-c3ccccc3)c(-c3ccccc3)n2Cc2ccccc2)cc1OC
inactive: NCI-H23 lung 46.8% | NCI-H226 lung 70.4% | NCI-H322M lung 75.1% | HOP-62 NSCLC 91.8% | NCI-H460 lung 48.9% | HOP-92 NSCLC 45.7% | NCI-H522 lung 39.6% | A549/ATCC NSCLC 37% | 786-0 renal 67.9% | COLO 205 colon 30.2%

O=S(=O)(Nc1cccc2cc(OS(=O)(=O)c3ccccc3)ccc12)c1ccccc1
inactive: NCI-H23 lung 73.8% | NCI-H226 lung 74.7% | NCI-H322M lung 90.1% | HOP-62 NSCLC 46.3% | NCI-H460 lung 29.7% | HOP-92 NSCLC 57.6% | NCI-H522 lung 40.5% | A549/ATCC NSCLC 57.1% | 786-0 renal 81.2% | COLO 205 colon 51.9%

C#CC(=O)/C=C/CCCCCCC#CC(=O)CCC(=O)C#CCCCCCC/C=C/C(=O)C#C
inactive: NCI-H23 lung 15% | NCI-H226 lung 122% | NCI-H322M lung 93.5% | HOP-62 NSCLC 61.2% | NCI-H460 lung 80% | A549/ATCC NSCLC 87.8%
active: HOP-92 NSCLC -42.3% | NCI-H522 lung -78.6% | 786-0 renal -46.9% | COLO 205 colon -0.795%

CCN(CC)CCNc1ccc([N+](=O)[O-])c2sc3cc(Cl)ccc3c(=O)c12
inactive: NCI-H23 lung 63.5% | NCI-H226 lung 84.9% | NCI-H322M lung 53.9% | HOP-62 NSCLC 57.7% | HOP-92 NSCLC 47.5% | NCI-H522 lung 49.4% | A549/ATCC NSCLC 52.9% | COLO 205 colon 60.1%
active: NCI-H460 lung -17.8% | 786-0 renal -80.3%

S=c1n(CNc2ccc(Cl)nn2)nc(-c2cc(Cl)cc(Cl)c2Cl)n1/N=C/c1ccc(Cl)cc1
inactive: NCI-H23 lung 88.5% | NCI-H226 lung 96.1% | NCI-H322M lung 74.9% | HOP-62 NSCLC 81.6% | NCI-H460 lung 110% | HOP-92 NSCLC 34.3% | NCI-H522 lung 72.2% | A549/ATCC NSCLC 138% | 786-0 renal 81.9% | COLO 205 colon 132%

CCN(CC)c1ccc(C2CC(c3cc(OC)c(OC)c(OC)c3)=NN2)cc1 (stereo not given)
active: NCI-H460 lung 2.68% | HOP-92 NSCLC -13.6% | NCI-H522 lung -9.2% | COLO 205 colon -25.7%
inactive: NCI-H23 lung 32.3% | NCI-H226 lung 67.9% | NCI-H322M lung 41.5% | HOP-62 NSCLC 34.7% | A549/ATCC NSCLC 13.7% | 786-0 renal 23.5%

CC(=O)Oc1ccc(C(OC(C)=O)OC(C)=O)cc1
inactive: NCI-H23 lung 95.4% | NCI-H226 lung 108% | NCI-H322M lung 98.9% | HOP-62 NSCLC 95% | NCI-H460 lung 111% | HOP-92 NSCLC 113% | NCI-H522 lung 85.4% | A549/ATCC NSCLC 108% | 786-0 renal 95.3% | COLO 205 colon 112%

S=c1ssnc1-c1ccccn1
inactive: NCI-H23 lung 44.5% | NCI-H226 lung 61.4% | NCI-H322M lung 66.5% | HOP-62 NSCLC 47.7% | A549/ATCC NSCLC 57.7% | 786-0 renal 18.1% | COLO 205 colon 43%
active: NCI-H460 lung 6.05% | HOP-92 NSCLC -4.36% | NCI-H522 lung -29.3%

c1ccc(-c2nc3sc(C(c4ccccc4)c4ccccc4)nn3c2-c2ccccc2)cc1
inactive: NCI-H23 lung 92.2% | NCI-H226 lung 99.6% | NCI-H322M lung 93.6% | HOP-62 NSCLC 89.9% | NCI-H460 lung 95.6% | HOP-92 NSCLC 77.9% | NCI-H522 lung 95.3% | A549/ATCC NSCLC 85.3% | 786-0 renal 94.9% | COLO 205 colon 86.8%

COc1cc(-c2nc3ccccc3s2)ccc1OCc1nc2n(n1)S(=O)(=O)c1ccccc1N2C
inactive: NCI-H23 lung 92.7% | NCI-H226 lung 101% | NCI-H322M lung 68.9% | HOP-62 NSCLC 46.1% | NCI-H460 lung 101% | NCI-H522 lung 60.7% | A549/ATCC NSCLC 91.1% | 786-0 renal 62.1% | COLO 205 colon 102%
active: HOP-92 NSCLC 1.17%

O=C1CN(CCN2CC(=O)NC(=O)C2)CC(=O)N1
inactive: NCI-H23 lung 95.9% | NCI-H226 lung 94.7% | NCI-H322M lung 84.3% | HOP-62 NSCLC 93.4% | NCI-H460 lung 117% | HOP-92 NSCLC 72.3% | NCI-H522 lung 97.1% | A549/ATCC NSCLC 101% | 786-0 renal 97.1% | COLO 205 colon 118%
